# Measured values reported in ChEMBL document CHEMBL3988442, “University of Dundee, Small-Polar-MMV Screening Library” (2021).
# In all, about 48,000 compounds went through this assay and about 13,000 (27%) showed an effect of 50% or more. The list shows a part of the results.
# Test system: Wolbachia pipientis
# Test: Anti-Wolbachia Cell-Based Screen
# Type: functional
# Design: scale not given: in the data most compounds retested in dose-response had high values
# Conditions: 5 µM
row,SMILES,Percent Effect
1,COCCN1C[C@H]2CN(C(=O)c3ccc4c(c3)OCO4)CCN2C1=O,-8.36%
2,CC(=O)Nc1nc(C2CCN(C(=O)c3ccncc3)CC2)cs1,108.8%
3,Cc1ccc(CN(C)C(=O)CN2CCCC(Cn3cncn3)C2)o1 (centres undefined),96.55%
4,CC(C)n1cc(CN2CCCN(C(=O)c3cccn3C)CC2)cn1,7.673%
5,CNS(=O)(=O)CCN1CC(c2ccccc2)(c2ccccc2)CCC1=O,8.028%
6,CS(=O)(=O)N1CCOCC12CCN(Cc1ccoc1)CC2,122%
7,COC(=O)c1sc(NCc2ccc(N3CCC(O)CC3)c(F)c2)nc1Cl,-2.093%
8,Cn1c(CN2CCOCC2)nnc1C1CCCN(C(=O)CCC2CC2)C1 (centres undefined),24.17%
9,COc1ncc(C)cc1NC(=O)CCc1ccccn1,-10.54%
10,CC(C(=O)NC(C)(C)C)N1CCC(C(=O)Nc2cnccn2)CC1 (centres undefined),-9.659%
11,COCc1nc(NC(C)Cc2cc(C)n[nH]2)c2cnn(C)c2n1 (centres undefined),4.118%
12,Cc1ccc(CNC2CCN(CCc3ccncc3)CC2)cc1C,2.941%
13,Cc1cc(C)cc(CCC(=O)NC(C)c2nnn[nH]2)c1 (centres undefined),-2.993%
14,NC(=O)c1cccc(CC2CCN(C(=O)CO)C2)c1 (centres undefined),-21.34%
15,CCCNC(=O)NC(=O)CNC(C)(C)c1ccc2c(c1)OCO2,110.6%
16,c1ccc2c(CC3CN(Cc4nccs4)CCO3)cccc2c1 (centres undefined),-0.1296%
17,FC(F)(F)COCCN1CCCC(c2noc(C3CC3)n2)C1 (centres undefined),7.435%
18,O=C(CN1CCCC(Cn2cncn2)C1)NCc1ccco1 (centres undefined),1.739%
19,Cn1cccc1C(=O)NCc1cnc2n1CCN(C(N)=O)CC2,-2.634%
20,Cc1occc1C(=O)N1C[C@@H](C(=O)NCc2ccco2)C[C@H]2OCC[C@H]21,100.5%
21,O=C(O)C(F)(F)F.O=C(O)C(F)(F)F.O=C(O)C(F)(F)F.O=C(O)C(F)(F)F.c1ccc(CN2CCc3c(COCc4ccncc4)cncc3C2)nc1,100.9%
22,O=C(c1cccc(Cl)c1Cl)N1CCN(CC(O)Cn2cccn2)CC1 (centres undefined),-7.394%
23,CCCc1cc(N(CCOC)CC(F)F)n2ncnc2n1,-3.752%
24,OC[C@H]1CN(Cc2c(Cl)cncc2Cl)C[C@H]1CN1CCCC1,-2.945%

row,SMILES,Percent Effect
1,CN(C)C(=O)CN1C(=O)CO[C@@H]2CN(c3ccccn3)C[C@H]21.O=C(O)C(F)(F)F,-2.034%
2,CCOCc1cncc2c1CCN(S(=O)(=O)c1ccccc1)C2,-7.612%
3,O=C(O)CCc1cc2n(n1)CCCN(C(=O)c1ccc(Cl)s1)C2,-14.6%
4,CCNc1ncc(C(=O)N(C)Cc2nc3cc(Cl)ccc3[nH]2)cn1,4.323%
5,CC(O)C1CCN(Cc2nccn2CC(F)(F)F)CC1 (centres undefined),-9.918%
6,Cc1c[nH]c(C(=O)N2CCC(c3nnc(CN(C)CCO)n3C)CC2)c1,-9.354%
7,Cc1cccc(NC(=O)Cc2cnc3n(C)c(=O)[nH]c(=O)n23)c1,101.4%
8,CCc1n[nH]c(C(=O)NCCn2ccnc2C)c1C,12.68%
9,CC(=O)N1CC(c2ncn(C(C)C)n2)c2cc(C(=O)NC(C)C)ccc21 (centres undefined),-2.765%
10,CCCc1nc(C)c(C(=O)NC2CCN(C3CC3)C2)s1 (centres undefined),4.49%
11,Cc1ccc(C(=O)N2CCCC(CNS(=O)(=O)C(C)C)C2)cc1 (centres undefined),-19.42%
12,CC(C)c1nc2n(n1)CC(NCc1nnnn1C1CC1)CC2 (centres undefined),8.252%
13,C=C(C)CN(CC)S(=O)(=O)c1cccc(F)c1C#N,-7.097%
14,CSCC(=O)N1C[C@H]2CC[C@@H]1CN(Cc1ccccc1)C2,-24.58%
15,COCCN1CCC2(CC1)CC(NCc1ccc(C)s1)c1ccccc12.O=C(O)C(F)(F)F.O=C(O)C(F)(F)F (centres undefined),109.1%
16,CC(=O)NCC(=O)N1C[C@H](OCc2cccnc2)[C@H]2COC[C@H]21,-9.929%
17,CC(=O)c1cccc(OCCCC(=O)N(C)CC(N)=O)c1,-6.7%
18,Nc1cc2c(nn1)CCN(C(=O)Cc1ccc3c(c1)CCCC3)C2,-1.547%
19,N#CCCCn1nnc(C2(NC(=O)c3ccccc3)CCCC2)n1,-18.68%
20,CCc1ccc(C(=O)NC2CCCN(c3ccn(C)n3)C2=O)o1 (centres undefined),-13.64%
21,Cc1c2nnn(CC(=O)N(C)C)c(=O)c2nn1C,15.44%
22,COc1ncc(Cl)c(NCc2ccc([S+](C)[O-])cc2)n1 (centres undefined),-2.144%
23,Cc1nc2c(c(N3CCN(c4ncccc4C(N)=O)CC3)n1)CCNC2,-20.98%
24,COCCOCCNC(=O)N1CCN(c2ccccc2C#N)CC1,9.744%

row,SMILES,Percent Effect
1,CC1(C)CC(N(Cc2cccnc2)Cc2cccc(F)c2)CC(C)(C)N1.O=C(O)CC(O)(CC(=O)O)C(=O)O,152.9%
2,Cc1ccc(CN(CCCN2CCOCC2)Cc2cnn(C)c2)o1.O=C(O)CC(O)(CC(=O)O)C(=O)O,97.82%
3,O=C(c1cccn1Cc1cccs1)N1CCCC1Cn1cccn1 (centres undefined),4.58%
4,CCOc1ccc(N(C)S(=O)(=O)c2c[nH]c(C(C)C)n2)cc1,-17.69%
5,N#Cc1ccc(N2CCN(C(=O)c3cc(C4CC4)[nH]n3)CC2)c(F)c1,-1.136%
6,NC(=O)CCN(CC(=O)NCc1cccs1)c1ccc(F)cc1,110%
7,CCC(C(=O)N(Cc1ccccc1OC)C1CC1)n1cccn1 (centres undefined),-4.851%
8,Cc1csc(NC(=O)C2(C)CN(C)CCO2)n1 (centres undefined),103.9%
9,COCC(=O)N1CCn2c(CN3CCN(C)CC3)cnc2C1.O=C(O)C(F)(F)F.O=C(O)C(F)(F)F,-7.166%
10,COc1ccc(-c2nccnc2C2CCN(C(C)=O)CC2)cc1,-14.84%
11,CSCc1ccc(N2CCC(C(O)CC(C)C)CC2)nc1 (centres undefined),-3.23%
12,Cn1c(CN2CCOCC2)cc(=O)c(O)c1CN1CCOCC1,102.7%
13,OC(CN(Cc1ccccc1)Cc1ccncc1)c1ccco1 (centres undefined),6.092%
14,Cn1cc(C(=O)N2CCCN(C3Cc4ccccc4C3)CC2)cn1,-3.221%
15,CCS(=O)(=O)c1ccc2oc([C@H]3CCN(Cc4ccccn4)C3)nc2c1,-4.332%
16,Cc1ccc(C(=O)N2CCCC(N(C)C(=O)OC(C)(C)C)C2)o1 (centres undefined),9.731%
17,COC1CCN(C(=O)Nc2ccccc2)CC(=O)N(C)c2ccccc21 (centres undefined),112.2%
18,CCN(C(C)=O)c1nc(CN2CCN(c3nccs3)CC2)cs1,-119%
19,Cn1ccnc1SCCNC(=O)CC1CCc2ccccc21 (centres undefined),-4.259%
20,CC(C)c1nc(C2CCCN2C(=O)CCn2cncn2)no1 (centres undefined),104.8%
21,CC(c1cccc(Cl)c1)N1CCN(S(C)(=O)=O)CC1 (centres undefined),0.53%
22,Cc1ccc2cc(CN(C)Cc3ccccn3)c(=O)[nH]c2c1,3.618%
23,CN1CCC(c2cncc(C(=O)NCc3ccc(F)cc3)n2)CC1,172.3%
24,CCOc1ccc(C(=O)N2CCCC(n3ccnc3C)C2)cc1OC (centres undefined),91.57%

row,SMILES,Percent Effect
1,Cc1csc(NC(=O)CN(C)CC2CCCN2c2cccnn2)n1 (centres undefined),8.253%
2,CC(C)CC(NCc1cccs1)c1ccccn1 (centres undefined),107.8%
3,CN(CCS(=O)(=O)c1cc(Cl)ccc1Cl)CC(=O)Nc1cccc(F)c1,-24.13%
4,COc1cccc(Cn2c(=O)n(C)c(=O)c3sccc32)c1,-18.58%
5,CCC(=O)N1CCCN(C(=O)C2SCCc3sccc32)CC1 (centres undefined),13.84%
6,Cc1cccc(OCCNC(=O)C(C)S(=O)(=O)C2CCCC2)c1 (centres undefined),-6.282%
7,COc1cc(NC2CCCNC2)cc(OC)c1 (centres undefined),-9.333%
8,CCc1nc(CN2CCCN(C(=O)C(C)COC)CC2)cs1 (centres undefined),7.127%
9,O=C(c1ccc2c(c1)[nH]c(=O)n2C1CCCC1)N1CCCSCC1,-3.459%
10,Cc1cc(C)nc(N2CCC(NCCSc3nnnn3C)CC2)n1,-14.51%
11,COc1ccc(CNCc2ccc(N3CCCCC3)nc2)cc1OC,5.038%
12,CNc1ncc(CN(C)C(=O)CCc2cc3n(n2)CCCNC3)cn1,-7.945%
13,Cc1nc2c(c(C)c1CC(=O)Nc1ccnn1C(C)C)c(=O)[nH]n2C,-7.188%
14,COc1cc(CN(C)C(=O)NCCNC(=O)C2CC2)ccc1SC,6.493%
15,Cc1cc(C(=O)N2CCCCC2)ccc1NS(C)(=O)=O,-18.21%
16,CN(CCCn1cnc2c(N)ncnc21)Cc1ccccc1,86.6%
17,CC(C)(NC(=O)Cc1ccccc1F)C(=O)O,90.43%
18,CCS(=O)(=O)NCCNC(C)(C)c1nc(C)cs1,-9.016%
19,CC(C)N(CCNC(=O)c1[nH]nc2ccc(I)cc12)C(C)C,-4.489%
20,O=C(O)c1c(-c2ccncc2)ncc2c1CCN(Cc1ccco1)C2,103.7%
21,CCOC(=O)N1CCN(c2nc(C)ncc2CC)CC1,-1.601%
22,COC(=O)[C@H]1C[C@@H](O)CCN1S(=O)(=O)c1cc(Cl)ccc1OC,-10.78%
